Results filed as inconclusive are left out. The source made the active and inactive calls. The calls were made as follows, unless noted: active = hit-call score of the fitted dose curve at least 0.9, where 1 is the maximum; inactive = score below 0.9.

Among the data in PubChem BioAssay (EPA / NIEHS) are AC50 and outcome values, retold here.

Experiment [1] is described as follows: BSK_LPS_PGE2: BioMAP Diversity Plus: LPS Assay for Prostaglandin E2 (PGE2) Biomarker Activity (AID 2283082). The settings on record: primary human HUVEC with PBMC; actives raise or lower the signal. Summed up: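 Compounds were added to the LPS co-culture of endothelium and PBMC, and PGE2 was measured by ELISA after 24 h. Responses in either direction were fitted with DMSO as baseline.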

Read-out in experiment [2]: Tissue Factor, F3 (gene 2152)
Nature of the experiment: BSK_LPS_TissueFactor: BioMAP Diversity Plus: LPS Assay for Tissue Factor Biomarker Activity (AID 2283084). The settings on record: primary human HUVEC with PBMC; actives raise or lower the signal. The gist of the method:
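Compound was added to an endothelial cell/PBMC co-culture, and after 24 h tissue factor (CD142) was read by ELISA. Gain or loss of signal was fitted against a DMSO baseline, and parallel SRB staining (560 nm) tracked overt cytotoxicity.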

Read-out in experiment [3]: Tumor necrosis factor (Homo sapiens) (UniProt P01375)
Nature of the experiment: BSK_LPS_TNFa: BioMAP Diversity Plus: LPS Assay for Tumour Necrosis Factor alpha (TNFa) Biomarker Activity (AID 2283085). To be noted: primary human HUVEC with PBMC; actives raise or lower the signal. The gist of the method:
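Cells (umbilical vein endothelium plus peripheral blood mononuclear cells) were dosed with chemical, incubated 24 h, then TNFa was quantified by ELISA; values derive from bidirectional fitting with DMSO as baseline.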

Read-out in experiment [4]: Vascular cell adhesion molecule 1 (VCAM1), VCAM1 (gene 7412)
Nature of the experiment: BSK_LPS_VCAM1: BioMAP Diversity Plus: LPS Assay for Vascular cell adhesion molecule 1 (VCAM1) Biomarker Activity (AID 2283086). The settings on record: primary human HUVEC with PBMC; actives raise or lower the signal. The gist of the method: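 Cells are dosed in an LPS-stimulated endothelial/mononuclear co-culture and, after 24 h, VCAM-1 is quantified by ELISA. Activity in either direction is fitted relative to the DMSO negative control.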

Read-out in a further experiment: CD38, CD38 (gene 952)
Put plainly: BSK_SAg_CD38: BioMAP Diversity Plus: SAg Assay for CD38 Biomarker Activity (AID 2283087). The settings on record: primary human HUVEC with PBMC; actives raise or lower the signal. The gist of the method: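 CD38 quantified by ELISA (fluorescence) in a superantigen-activated endothelial cell–PBMC co-culture at 24 h post-dose. Activity fitted in both directions relative to DMSO; parallel SRB and Alamar Blue cytotoxicity read-outs.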

Read-out in the next experiment: CD40, CD40 (gene 958)
Put plainly: BSK_SAg_CD40: BioMAP Diversity Plus: SAg Assay for CD40 Biomarker Activity (AID 2283088). The settings on record: primary human HUVEC with PBMC; actives raise or lower the signal. The gist of the method:
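CD40 is measured by fluorescence ELISA in an endothelial/PBMC primary human co-culture at 24 h post-dose. Fitting is bidirectional, DMSO baseline. Parallel SRB staining (560 nm) flags cytotoxicity.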

Read-out in the next experiment: CD69, CD69 (gene 969)
Nature of the experiment: BSK_SAg_CD69: BioMAP Diversity Plus: SAg Assay for CD69 Biomarker Activity (AID 2283089). The settings on record: primary human HUVEC with PBMC; actives raise or lower the signal. Summed up: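 Primary human vascular co-culture (umbilical vein endothelium with peripheral blood mononuclear cells) exposed to test chemical for 24 h. CD69 levels quantified by fluorescence ELISA; DMSO served as negative control for bidirectional fitting.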

Read-out in experiment [5]: Monocyte Chemoattractant Protein-1 (MCP1), CCL2 (gene 6347)
Nature of the experiment: BSK_SAg_MCP1: BioMAP Diversity Plus: SAg Assay for Monocyte Chemoattractant Protein-1 (MCP1) Biomarker Activity (AID 2283090). To be noted: primary human HUVEC with PBMC; actives raise or lower the signal. The gist of the method: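 Values derive from bidirectional fitting of ELISA-measured MCP1 against DMSO controls. Readings were taken 24 h after dosing human vascular endothelial cells co-cultured with peripheral blood mononuclear cells under superantigen stimulation.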

Read-out in experiment [6]: E-selectin (Homo sapiens) (UniProt P16581)
Put plainly: BSK_SAg_Eselectin: BioMAP Diversity Plus: SAg Assay for Eselectin Biomarker Activity (AID 2283091). The settings on record: primary human HUVEC with PBMC; actives raise or lower the signal. The gist of the method:
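Cell-surface E-selectin is read by ELISA at 24 h in the SAg co-culture of HUVEC and PBMC. Curves are fitted in both directions relative to DMSO. Parallel SRB total-protein staining tracks overt toxicity.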

Read-out in experiment [7]: Monokine induced gamma interferon (MIG), CXCL9 (gene 4283)
Put plainly: BSK_SAg_MIG: BioMAP Diversity Plus: SAg Assay for Monokine induced gamma interferon (MIG) Biomarker Activity (AID 2283092). The settings on record: primary human HUVEC with PBMC; actives raise or lower the signal. The gist of the method:
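Endothelial cells and PBMC were co-cultured, exposed to test chemicals, and sampled 24 h later. MIG was measured by ELISA, and responses were fitted in both directions relative to DMSO.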

Experiment [8] can be described thus: BSK_SAg_PBMCCytotoxicity: PBMC Cytotoxicity Assessment in the BioMAP Diversity Plus: SAg Assay (AID 2283093).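 Also: PBMC viability measured as Alamar Blue reduction fluorescence at 546/580 nm; fitted both ways against DMSO so a hit may be loss or gain of signal.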 The settings on record: primary human HUVEC with PBMC. The gist of the method:
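Alamar Blue reduction (6 h, ex/em 546/580 nm) read after 90 h culture of PBMC pre-dosed 1 h then stimulated with SEB plus TSST-1, 20 ng/mL each. Gain or loss of signal fitted relative to DMSO.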

Read-out in experiment [9]: Interleukin-8 (IL8), CXCL8 (gene 3576)
Nature of the experiment: BSK_SAg_IL8: BioMAP Diversity Plus: SAg Assay for Interleukin-8 (IL8) Biomarker Activity (AID 2283094). The settings on record: primary human HUVEC with PBMC; actives raise or lower the signal. The gist of the method: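 Chemicals were dosed onto a human endothelial–PBMC co-culture, and IL-8 was quantified by ELISA after 24 h. Both increases and decreases were fitted relative to DMSO.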

Experiment [10] can be described thus: BSK_SAg_Proliferation: Cell Proliferation Assessment in the BioMAP Diversity Plus: SAg Assay (AID 2283095).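 Also: relative cell number as total protein by SRB absorbance in sub-confluent culture.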 To be noted: primary human HUVEC with PBMC. Summed up: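 Absorbance of sulforhodamine B at 560 nm reports total protein in a human vascular endothelial/PBMC co-culture after 96 h chemical exposure. Gain or loss of signal is fitted in both directions against DMSO.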

Experiment [11] in a line: BSK_SAg_SRB: Viability Assessment in the BioMAP Diversity Plus: SAg Assay (AID 2283096).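 Also: cells read one day after compound addition; hits may be either gain or loss of signal compared with DMSO.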 The settings on record: primary human HUVEC with PBMC. Summed up:
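SRB absorbance at 560 nm served as the viability read-out. Cells (HUVEC plus peripheral blood mononuclear cells) were TCA-fixed and stained 24 h post-dosing; activity fitted in both directions against DMSO controls.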

Read-out in experiment [12]: Macrophage colony-stimulating factor (MCSF), CSF1 (gene 1435)
Nature of the experiment: BSK_LPS_MCSF: BioMAP Diversity Plus: LPS Assay for Macrophage colony-stimulating factor (MCSF) Biomarker Activity (AID 2283083). The settings on record: primary human HUVEC with PBMC; actives raise or lower the signal. The gist of the method: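 Bidirectional fitting against DMSO was applied to M-CSF levels read by ELISA at 24 h post-dose. The system pairs human umbilical vein endothelium with peripheral blood mononuclear cells; parallel SRB staining tracked cytotoxicity.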

The target of experiment [13] is human CYP2A6, CYP2A6 (gene 1548) (UniProt P11509). Put plainly: NVS_ADME_hCYP2A6: NovaScreen (NVS) CYP450-related Enzyme Activity (ADME) Assay for human CYP2A6 (AID 2283099; active = hit-call score of the fitted dose curve at least 0.9, where 1 is the maximum). Summed up: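 Compounds screened at 10 uM (duplicate) and, if active, titrated to a 20 uM top concentration against insect-cell-expressed CYP2A6. Loss of fluorescent product signal after 0.5 h, relative to acetonitrile baseline, indicates inhibition.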

Experiment [14] has as its target human CYP1A1, CYP1A1 (gene 1543) (UniProt P04798). Nature of the experiment: NVS_ADME_hCYP1A1: NovaScreen (NVS) CYP450-related Enzyme Activity (ADME) Assay for human CYP1A1 (AID 2283100; active = hit-call score of the fitted dose curve at least 0.9, where 1 is the maximum). Summed up:
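Chemicals were first tested in duplicate at 10 uM, and those passing a 30% inhibition threshold were rerun as concentration series topping at 20 uM. Fluorescence read-out of recombinant enzyme turnover after 1 h, relative to acetonitrile.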

Experiment [15] deals with human CYP2B6, CYP2B6 (gene 1555) (UniProt P20813). Nature of the experiment: NVS_ADME_hCYP2B6: NovaScreen (NVS) CYP450-related Enzyme Activity (ADME) Assay for human CYP2B6 (AID 2283101; active = hit-call score of the fitted dose curve at least 0.9, where 1 is the maximum). Summed up: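 Cell-free recombinant enzyme assay with a fluorogenic substrate; fluorescence intensity read 1 hour after dosing. Loss of signal relative to acetonitrile negative control indicates inhibition. Primary screen run in duplicate at 10 uM, actives then tested in concentration series.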
Chain of human CYP2B6, CYP2B6 (gene 1555) (P20813 whole entry, looked up): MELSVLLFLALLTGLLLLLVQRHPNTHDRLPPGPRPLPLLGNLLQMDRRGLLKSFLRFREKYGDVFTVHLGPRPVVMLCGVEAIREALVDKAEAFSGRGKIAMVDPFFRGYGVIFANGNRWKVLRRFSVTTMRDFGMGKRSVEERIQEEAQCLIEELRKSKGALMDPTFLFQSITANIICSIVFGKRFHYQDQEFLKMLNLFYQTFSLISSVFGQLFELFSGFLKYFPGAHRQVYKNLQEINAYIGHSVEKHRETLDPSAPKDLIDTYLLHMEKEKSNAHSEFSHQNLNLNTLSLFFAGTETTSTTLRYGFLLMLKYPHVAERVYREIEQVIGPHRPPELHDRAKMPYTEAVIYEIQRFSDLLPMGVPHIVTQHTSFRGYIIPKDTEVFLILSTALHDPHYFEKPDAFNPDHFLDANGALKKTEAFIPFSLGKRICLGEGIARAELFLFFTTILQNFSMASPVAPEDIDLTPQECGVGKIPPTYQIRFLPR

Chain of E-selectin (Homo sapiens) (P16581 whole entry, looked up): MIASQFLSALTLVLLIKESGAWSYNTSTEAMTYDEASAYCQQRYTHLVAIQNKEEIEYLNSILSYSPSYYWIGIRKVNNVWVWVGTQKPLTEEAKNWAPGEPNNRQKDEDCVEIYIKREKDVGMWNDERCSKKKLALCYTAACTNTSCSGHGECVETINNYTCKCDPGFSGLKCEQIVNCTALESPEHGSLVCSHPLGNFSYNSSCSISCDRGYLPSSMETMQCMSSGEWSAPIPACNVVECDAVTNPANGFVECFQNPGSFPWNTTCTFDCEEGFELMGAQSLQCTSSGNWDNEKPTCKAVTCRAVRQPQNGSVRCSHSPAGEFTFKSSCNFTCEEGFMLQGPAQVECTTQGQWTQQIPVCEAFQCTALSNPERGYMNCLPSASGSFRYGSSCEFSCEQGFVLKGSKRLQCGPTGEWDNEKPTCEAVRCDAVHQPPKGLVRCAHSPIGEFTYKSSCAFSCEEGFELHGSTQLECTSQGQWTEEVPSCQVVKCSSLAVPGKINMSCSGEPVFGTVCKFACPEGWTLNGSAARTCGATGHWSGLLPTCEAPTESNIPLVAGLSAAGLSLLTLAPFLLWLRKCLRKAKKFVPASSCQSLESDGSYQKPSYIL
Chain of Tumor necrosis factor (Homo sapiens) (P01375 whole entry, looked up): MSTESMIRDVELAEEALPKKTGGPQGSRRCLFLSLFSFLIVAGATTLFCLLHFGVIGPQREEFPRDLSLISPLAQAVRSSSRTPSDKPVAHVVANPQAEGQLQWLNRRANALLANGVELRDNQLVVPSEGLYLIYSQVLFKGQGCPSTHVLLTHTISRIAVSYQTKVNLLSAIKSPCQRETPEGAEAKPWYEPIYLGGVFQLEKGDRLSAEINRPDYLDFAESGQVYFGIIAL
Chain of human CYP2A6, CYP2A6 (gene 1548) (P11509 whole entry, looked up): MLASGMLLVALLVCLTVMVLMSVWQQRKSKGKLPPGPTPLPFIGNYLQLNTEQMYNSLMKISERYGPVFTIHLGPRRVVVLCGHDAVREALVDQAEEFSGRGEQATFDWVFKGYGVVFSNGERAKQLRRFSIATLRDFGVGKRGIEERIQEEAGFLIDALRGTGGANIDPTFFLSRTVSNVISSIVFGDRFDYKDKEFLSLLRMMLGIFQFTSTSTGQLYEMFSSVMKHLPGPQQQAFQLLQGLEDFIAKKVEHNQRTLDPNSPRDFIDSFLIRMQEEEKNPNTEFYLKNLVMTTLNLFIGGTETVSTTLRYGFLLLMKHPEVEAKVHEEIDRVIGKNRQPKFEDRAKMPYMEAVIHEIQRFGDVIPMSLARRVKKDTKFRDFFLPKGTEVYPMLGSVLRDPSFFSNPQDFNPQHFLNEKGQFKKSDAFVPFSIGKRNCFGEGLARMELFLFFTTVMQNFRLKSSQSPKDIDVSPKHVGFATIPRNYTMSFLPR
Chain of human CYP1A1, CYP1A1 (gene 1543) (P04798 whole entry, looked up): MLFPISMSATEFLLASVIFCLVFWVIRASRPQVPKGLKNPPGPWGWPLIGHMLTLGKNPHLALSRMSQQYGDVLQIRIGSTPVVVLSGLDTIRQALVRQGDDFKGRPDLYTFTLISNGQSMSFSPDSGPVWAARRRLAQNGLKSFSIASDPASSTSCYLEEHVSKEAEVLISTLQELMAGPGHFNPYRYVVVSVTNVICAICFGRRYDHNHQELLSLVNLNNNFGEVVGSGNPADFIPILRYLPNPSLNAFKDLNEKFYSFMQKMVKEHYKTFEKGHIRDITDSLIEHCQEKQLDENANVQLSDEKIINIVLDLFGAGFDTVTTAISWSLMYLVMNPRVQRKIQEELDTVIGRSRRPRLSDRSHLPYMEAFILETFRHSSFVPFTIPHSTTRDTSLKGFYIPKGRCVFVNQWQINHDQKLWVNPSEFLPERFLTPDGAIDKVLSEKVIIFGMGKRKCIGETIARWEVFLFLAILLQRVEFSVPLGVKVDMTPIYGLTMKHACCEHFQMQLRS

Take `C[C@]12C=CC3=C4CCC(=O)C=C4CC[C@H]3[C@@H]1CC[C@@H]2O`: the AC50 in [1] was 7.31 µM (active); in experiment [4], 10.3 µM (active); in the experiment with CD38, CD38 (gene 952), 4.63 µM (active); with CD40, CD40 (gene 958), 9.73 µM (active); in [11] it was 7.24 µM (active). Also, the outcome in [2] is “inactive”; in experiment [3], “inactive”; with CD69, CD69 (gene 969), “inactive”; in experiment [5] it was “inactive”; in experiment [6] it was “inactive”; in experiment [7], “inactive”. Also, the result in experiment [8], in experiment [9] and in experiment [10] was inactive.
As to `CCCCCCCCOC(=O)c1ccc(C(=O)OCCCCCCCC)c(C(=O)OCCCCCCCC)c1`, the outcome is “inactive” in experiment [1]; “inactive” in [12]; “inactive” in experiment [2]; “inactive” in [4]; “inactive” with CD38, CD38 (gene 952); “inactive” with CD40, CD40 (gene 958). The outcome with CD69, CD69 (gene 969) was “inactive”; in experiment [5], “inactive”; in experiment [6], “inactive”; in experiment [7] it was “inactive”; in experiment [8], “inactive”; in experiment [9] it was “inactive”. The outcome in experiment [10] and in experiment [11] was inactive.
Consider `c1ccc(NNc2ccccc2)cc1`, for which the AC50 in experiment [1] was 10.6 µM (active). Also, the outcome in experiment [2] is “inactive”; in experiment [3], “inactive”; in [4] it was “inactive”; with CD38, CD38 (gene 952) it was “inactive”; with CD40, CD40 (gene 958) it was “inactive”; with CD69, CD69 (gene 969) it was “inactive”. Also, the result in experiment [5], in experiment [6], in experiment [7], in experiment [8], in experiment [9] and in [10] was inactive. In experiment [11], the outcome was inactive.
Turning to `Cc1cc(N=Nc2ccccc2C)ccc1N`, the AC50 in experiment [1] was 3.97 µM (active); in experiment [4] it was 20 µM (active); with CD38, CD38 (gene 952), 32.4 µM (active); with CD40, CD40 (gene 958) it was 30.7 µM (active); in experiment [5] it was 20 µM (active); in experiment [6] it was 4.75 µM (active). Moreover, the AC50 in experiment [9] was 29.2 µM (active); in [10], 29.2 µM (active); in experiment [11], 9.88 µM (active); in experiment [14] it was 5.4 µM (active); in experiment [15], 1.71 µM (active). For the same compound, the outcome is “inactive” in experiment [12]; “inactive” in experiment [2]; “inactive” in the experiment with CD69, CD69 (gene 969); “inactive” in experiment [7]; “inactive” in [8]; “inactive” in [13].
